Source: PubChem (The Scripps Research Institute Molecular Screening Center)
Sampled rows, rich in hits. Any-hit rate of the full collection: about 3.5%.
FBW7 activator – FBW7 E3 ligase activators, primary screen, biochemical, AlphaScreen, human; 650,000 tested, 0.13% active; AlphaScreen FBW7–phospho-cyclin E peptide binding, activator screen; normalized activity (activation), % at 26.1 µM; in the data active = normalized activity above about 1.9%;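 also: purified mutant Fbw7 with reduced substrate affinity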
MITF inh – MITF inhibitors, primary screen, biochemical, AlphaScreen, human | Microphthalmia-associated transcription factor (Homo sapiens), O75030 | AlphaScreen MITF homodimerization, bead proximity signal | inhibition, % at 2.6 µM | 650,000 tested, 0.91% active | AID 1259374, 2018; in the data active = inhibition above about 50%
GPR151 activ – activators of human GPR151, primary screen, cell-based, PathHunter beta-arrestin, luminescence; PathHunter beta-arrestin GPR151 cells; activation, % at 11.2 µM; 650,000 tested, 1% active; in the data active = activation above about 4.9%
Target sequence (Q8TDV0 whole entry, looked up): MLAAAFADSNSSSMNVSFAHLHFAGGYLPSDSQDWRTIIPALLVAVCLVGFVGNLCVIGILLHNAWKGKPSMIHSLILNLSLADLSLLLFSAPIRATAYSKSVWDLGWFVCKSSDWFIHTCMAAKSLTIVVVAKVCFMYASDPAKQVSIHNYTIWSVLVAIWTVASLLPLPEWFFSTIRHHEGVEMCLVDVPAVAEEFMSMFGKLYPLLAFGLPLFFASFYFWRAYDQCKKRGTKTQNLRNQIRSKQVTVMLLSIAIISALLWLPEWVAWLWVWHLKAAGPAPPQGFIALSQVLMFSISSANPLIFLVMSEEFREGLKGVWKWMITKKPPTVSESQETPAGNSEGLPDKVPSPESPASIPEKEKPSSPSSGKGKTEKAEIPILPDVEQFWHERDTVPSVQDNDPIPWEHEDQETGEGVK
TEAD-YAP inh – TEAD-YAP interaction inhibition, primary screen, TEAD-YAP interaction inhibitor project, luminescence, HEK-TIYL cells. TEAD-Gal4/YAP UAS-luciferase luminescence. inhibition, % at 9.12 µM. 640,000 tested, 1.4% active. AID 1259422, 2018; in the data active = inhibition above about 32%
GPR151 conf act – GPR151 activators, triplicate retest, confirmation, cell-based, PathHunter beta-arrestin, luminescence; activation, % at 11.2 µM; shares compounds with GPR151 activ; 6,700 tested, under 10 active; GPR151 PathHunter beta-arrestin cells, 90 min; % of EA-reagent control over plate median;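 active = mean percent activation across replicates above the confirmation screen cutoff of 4.91%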
GPR119 counter – GPR119 activators in beta-arrestin cells, counter-screen for GPR151 activator project, cell-based, PathHunter beta-arrestin, luminescence, triplicate; shares compounds with GPR151 activ; 90 min; 0 = compound-well median, 100 = enzyme-acceptor control; activation, % at 11.2 µM; 6,700 tested, 0.3% active; AID 1508611, 2020;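 active = mean percent activation in the counterscreen above 29.09%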;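 also: counterscreen on off-target GPR119 to flag nonselective hits from the GPR151 activator screen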
Numbers stand for hits; 0 = inactive; - = no result shown; ! = repeats disagree.

SMILES | FBW7 activator | MITF inh | GPR151 activ | TEAD-YAP inh | GPR151 conf act | GPR119 counter
Clc1cccc(CN2CCN(c3ncccn3)CC2)c1 | 0 | 0 | 0 | 0 | - | -
COC(C(=O)N1CCc2nc(C)[nH]c(=O)c2C1)c1ccccc1 (stereo not given) | 0 | 0 | 0 | 0 | - | -
CC(C)CCNC(=O)CC1Nc2c3ccccc3nc(=S)n2C1=O (stereo not given) | 0 | 0 | 0 | 0 | - | -
COc1ccc2c(C)nc(N3CCC(NCCCOC(C)C)CC3)nc2c1 | 0 | 0 | 0 | 0 | - | -
C=CCc1cc(OC)ccc1OCCCNCCN | 0 | 0 | 0 | 0 | - | -
Cc1cccc2sc(N3CCN(C(=O)c4ccno4)CC3)nc12 | 0 | 0 | 0 | 0 | - | -
Cc1cccn2c(CN(C)CCC3CCOCC3)c(C(=O)N(C)CCc3ccccc3)nc12 | 0 | 0 | 6.2 | 0 | 0 | 0
COc1ccccc1NS(=O)(=O)c1ccc(CN2C(=O)c3cccnc3C2=O)cc1 | 0 | 0 | 7.3 | 0 | 0 | 0
Ic1ccc(Nc2nc3nonc3nc2N2CCCCC2)cc1 | 0 | 0 | 0 | 0 | - | -
COC(=O)C1=CN(C2CC2)C=C(C(=O)OC)C1c1cccc(OC)c1 | 0 | 0 | 5.5 | 0 | 0 | 0
O=C(CCl)c1cnc(N2CCCCC2)s1 | 0 | 0 | 0 | 0 | - | -
CCC1CCc2nc(N)c(C#N)c(-c3ccccc3Cl)c2C1 (stereo not given) | 0 | 0 | 0 | 0 | - | -
CCOC(=O)c1ccc(NC(=O)/C(=C/c2cccc(Br)c2)NC(=O)c2ccco2)cc1 | 0 | 0 | 0 | 0 | - | -
COCCCNC(=O)CCCc1cn(C)c2ccccc12 | 0 | 0 | 6.6 | 0 | 0 | 0
CCOC(=O)c1ccccc1NC(=O)CN(c1ccccc1F)S(C)(=O)=O | 0 | 0 | 5.0 | 0 | 0 | 0
CCC(C)OC(=O)C1=C(C)NC2=C(C(=O)CC(c3ccc(OC)cc3)C2)C1c1cc(OC)c(OC)cc1Br (stereo not given) | 0 | 0 | 7.5 | 0 | 0 | 0
COc1ccc(NC(=O)COc2ccc(C)cc2C)c(OC)c1 | 0 | 0 | 7.9 | 0 | 0 | 0
Cc1ccc(/C=C2\N=C(c3ccc(Cl)c(Cl)c3)OC2=O)o1 | 0 | 0 | 0 | 0 | - | -
Cc1ccc(S(=O)(=O)N2CCN(Cc3ccccc3)CC2)cc1C(N)=O | 0 | 0 | 0 | 0 | - | -
COc1ccc2nc(Nc3nc(-c4ccccc4)cc(=O)[nH]3)nc(C)c2c1 | 0 | 0 | 6.8 | 0 | 0 | 0
O=C1NC(=S)NC(=O)C1=Cc1cn(-c2ccccc2)nc1-c1ccc2c(c1)OCCO2 | 0 | 0 | 0 | 0 | - | -
Fc1cccc(Nc2nc(Nc3ccccc3)nc(N3CCOCC3)n2)c1 | 0 | 0 | 0 | 0 | - | -
CC(NS(=O)(=O)c1ccc2c(c1)NC(=O)CC(=O)N2)c1ccccc1 (stereo not given) | 0 | 0 | 8.3 | 0 | 0 | 0
Clc1ccccc1OCCN1CCNCC1 | 0 | 0 | 5.4 | 0 | 0 | 0
CCN(CCCNC(=O)c1cc(-c2ccccn2)nc2ccccc12)c1cccc(C)c1 | 0 | 0 | 8.0 | 0 | 0 | 0
SMILES | FBW7 activator | MITF inh | GPR151 activ | TEAD-YAP inh | GPR151 conf act | GPR119 counter
COc1cc(NS(=O)(=O)c2cc(C(=O)O)ccc2OC)cc(OC)c1 | 0 | 0 | 9.2 | 0 | 0 | 0
Clc1cc2c(cc1-c1nc(-c3ccccc3)c(-c3ccccc3)[nH]1)OCO2 | 0 | 0 | 6.6 | 0 | 0 | 0
Cc1ccc2c(c1)cc1c(=O)n(CC(=O)NCCN3CCOCC3)nc(C)n12 | 0 | 0 | 0 | 0 | - | -
NC(=O)COC(=O)CNC(=O)c1ccc(Oc2ccccc2)cc1 | 0 | 0 | 0 | 0 | - | -
CCC1CCCCN1C(=O)Cn1c(=O)n(-c2ccc(F)cc2)c(=O)c2sccc21 (stereo not given) | 0 | 0 | 0 | 0 | - | -
N#Cc1c(NC(=O)c2nn3c(C(F)(F)F)cc(-c4cccs4)nc3c2Cl)sc2c1CCCC2 | 0 | 0 | 9.2 | 0 | 0 | 0
CC(C)Oc1ccc(CN2CCCC(CO)(Cc3ccccc3)C2)cc1CO (stereo not given) | 0 | 0 | 5.0 | 0 | 0 | 0
O=C(CC1OCCN(Cc2ccccc2)C1=O)Nc1ccc2c(c1)OCO2 (stereo not given) | 0 | 0 | 9.9 | 0 | 0 | 0
